According to the supplement of paper PMC6089552:
The campaign covered roughly 3,200 compounds. About 300 (9.4%) showed activity. The list comes from a sample in which actives are over-represented; it also holds similar structures and randomly drawn compounds.

Tested on: A673/TR/shEF
Experiment: cell viability (LOESS-normalised, relative to median of negative controls) (log2 ratio); higher = more viable cells (less compound effect), active = hit call of the paper (over 3 MAD below the median)
Details: treatment time: 72 h
Outline: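 A673/TR/shEF Ewing sarcoma cells (1,500 per well, 384-well plates) were grown with or without doxycycline to induce EWS-FLI1 shRNA knockdown, starting 24 h before compounds. Library compounds at two or more concentrations, with DMSO controls, were added for three days. Cell viability was read by CellTiter-Glo luminescence on an Envision reader, then LOESS-corrected per plate, divided by the median of negative controls and log2-transformed. Hits were wells at least three median absolute deviations from the median of all screened wells.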

[1] = 0.25 µM, library screen: screen1, EWS-FLI1 expression: high (no doxycycline)
[2] = 0.25 µM, library screen: screen1, EWS-FLI1 expression: low (doxycycline-induced shRNA knockdown)
[3] = 2.5 µM, library screen: screen1, EWS-FLI1 expression: high (no doxycycline)
[4] = 2.5 µM, library screen: screen1, EWS-FLI1 expression: low (doxycycline-induced shRNA knockdown)
[5] = 0.103 µM, library screen: screen3, EWS-FLI1 expression: high (no doxycycline)
[6] = 0.103 µM, library screen: screen3, EWS-FLI1 expression: low (doxycycline-induced shRNA knockdown)
[7] = 0.308 µM, library screen: screen3, EWS-FLI1 expression: high (no doxycycline)
[8] = 0.308 µM, library screen: screen3, EWS-FLI1 expression: low (doxycycline-induced shRNA knockdown)
[9] = 0.926 µM, library screen: screen3, EWS-FLI1 expression: high (no doxycycline)
[10] = 0.926 µM, library screen: screen3, EWS-FLI1 expression: low (doxycycline-induced shRNA knockdown)
[11] = 2.8 µM, library screen: screen3, EWS-FLI1 expression: high (no doxycycline)
[12] = 2.8 µM, library screen: screen3, EWS-FLI1 expression: low (doxycycline-induced shRNA knockdown)
[13] = 8.3 µM, library screen: screen3, EWS-FLI1 expression: high (no doxycycline)
[14] = 8.3 µM, library screen: screen3, EWS-FLI1 expression: low (doxycycline-induced shRNA knockdown)
[15] = 25 µM, library screen: screen3, EWS-FLI1 expression: high (no doxycycline)
[16] = 25 µM, library screen: screen3, EWS-FLI1 expression: low (doxycycline-induced shRNA knockdown)
[17] = 0.025 µM, library screen: screen1, EWS-FLI1 expression: high (no doxycycline)
[18] = 0.025 µM, library screen: screen1, EWS-FLI1 expression: low (doxycycline-induced shRNA knockdown)
[19] = 25 µM, library screen: screen1, EWS-FLI1 expression: high (no doxycycline)
[20] = 25 µM, library screen: screen1, EWS-FLI1 expression: low (doxycycline-induced shRNA knockdown)
[21] = 0.25 µM, library screen: screen2, EWS-FLI1 expression: high (no doxycycline)
[22] = 0.25 µM, library screen: screen2, EWS-FLI1 expression: low (doxycycline-induced shRNA knockdown)
[23] = 2.5 µM, library screen: screen2, EWS-FLI1 expression: high (no doxycycline)
[24] = 2.5 µM, library screen: screen2, EWS-FLI1 expression: low (doxycycline-induced shRNA knockdown)

Measured: cell viability (log2)

CC(C)[C@@H](C)C=C[C@@H](C)[C@H]1CC[C@H]2C3=CCC4CC(=O)CC[C@]4(C)[C@H]3CC[C@]12C (some centres not stated)
inactive: [1] 0.0656 | [2] 0.0592 | [3] 0.126 | [4] 0.0808

C[C@@H]1C/C=C/C=C/C=C/C=C/[C@H](OC2O[C@H](C)[C@@H](O)[C@H](N)[C@@H]2O)C[C@@H]2O[C@](O)(C[C@@H](O)C[C@H]3O[C@@H]3/C=C/C(=O)O1)C[C@H](O)[C@H]2C(=O)O (some centres not stated)
inactive: [5] 0.0488 | [6] 0.0464 | [7] 0.0456 | [8] 0.0497 | [9] 0.0317 | [10] 0.0938 | [11] 0.0554 | [12] 0.0621 | [13] 0.0808 | [14] 0.0825 | [15] 0.128 | [16] 0.0916

CCCCCCCCCCCCCCCC(=O)C1=C(O)[C@@H](CO)OC1=O
active: [3] -0.362 | [19] -0.293
inactive: [17] 0.213 | [18] 0.0909 | [1] 0.235 | [2] 0.112 | [4] 0.0271 | [20] -0.135

CCCCCCCCCCCCCCCC(=O)NCCO
inactive: [21] 0.109 | [22] 0.0709 | [23] 0.0624 | [24] 0.0396

N#C/C(=C\c1cccc(Cl)c1)c1nc2ccccc2[nH]1
inactive: [1] 0.153 | [2] 0.256 | [3] 0.247 | [4] 0.148

Oc1ccc(OCc2ccccc2)cc1
inactive: [5] 0.123 | [6] -0.0268 | [7] 0.0306 | [8] 0.0601 | [9] 0.0336 | [10] -0.0221 | [12] 0.0872 | [13] -0.00746 | [14] 0.0842 | [16] 0.0776
active: [11] -0.186 | [15] -0.212

CC(COc1ccccc1)NC(C)C(O)c1ccc(O)cc1 (configuration not stated)
inactive: [1] 0.163 | [2] 0.0434 | [3] 0.178 | [4] 0.141

O=C(OCc1ccccc1)c1ccccc1
inactive: [1] 0.0522 | [2] 0.0983 | [3] 0.0811 | [4] 0.112

C=C1CCC2OC2(C)CCC2C1CC2(C)C (configuration not stated)
inactive: [1] 0.0308 | [2] 0.0474 | [3] 0.104 | [4] 0.0209

COc1ccc2c(c1OC)C(=O)O[C@H]2[C@@H]1c2ccccc2CCN1C
inactive: [1] 0.0344 | [2] 0.0398 | [3] 0.0365 | [4] -0.0658

CCC(C)C(NC)C(=O)O (configuration not stated)
inactive: [1] 0.07 | [2] 0.0975 | [3] 0.13 | [4] -0.0496

COc1ccc(S(=O)(=O)N(CCO)c2ccccc2CN(C)C/C=C/c2ccc(Cl)cc2)cc1
active: [3] -0.284 | [19] -1.32 | [20] -0.531
inactive: [17] 0.202 | [18] -0.0138 | [1] 0.226 | [2] 0.0804 | [4] -0.0574

COc1cccc(NC(=O)/C=C/c2ccc(Cl)cc2)c1
inactive: [21] 0.303 | [22] 0.124 | [23] 0.272 | [24] 0.108

CC(=O)OCC(OC(C)=O)C(OC(C)=O)C(OC(C)=O)C(OC(C)=O)C(COC(C)=O)OC(C)=O (configuration not stated)
inactive: [1] 0.1 | [2] 0.086 | [3] 0.176 | [4] -0.0056

CCn1cc(C(=O)O)c(=O)c2ccc(Cc3ccccc3)nc21
inactive: [21] 0.215 | [22] 0.061 | [23] 0.162 | [24] 0.124

COc1cc(CN2CCN(Cc3ccc([N+](=O)[O-])cc3)CC2)c([N+](=O)[O-])cc1OC
inactive: [1] 0.132 | [2] 0.09 | [3] 0.0515 | [4] 0.104

CC1(C)C[C@@H]2C(=O)CC[C@@H]3O[C@]3(C)CC[C@H]21
inactive: [1] 0.14 | [2] 0.0852 | [3] 0.132 | [4] 0.0776

CC1=C2C(=CO[C@H](C)[C@H]2C)C(=O)C(C(=O)O)=C1O
inactive: [1] 0.0243 | [2] 0.0421 | [3] 0.12 | [4] 0.0982

Cc1c(OCC(F)(F)F)ccnc1C[S+]([O-])c1nc2ccccc2[nH]1 (configuration not stated)
active: [15] -0.241
inactive: [5] 0.0918 | [6] 0.101 | [1] 0.136 | [2] 0.0633 | [21] 0.166 | [22] 0.0843 | [7] 0.0516 | [8] 0.0264 | [9] 0.0709 | [10] 0.0884 | [3] 0.133 | [4] 0.126 | [23] 0.122 | [24] 0.0984 | [11] 0.0259 | [12] 0.0107 | [13] -0.0254 | [14] 0.0817 | [16] 0.0393

COc1ccc2nc([S+]([O-])Cc3ncc(C)c(OC)c3C)[nH]c2c1 (configuration not stated)
inactive: [5] 0.0555 | [6] 0.0372 | [7] -0.0266 | [8] 0.0199 | [9] -0.0106 | [10] 0.0522 | [11] -0.0439 | [12] 0.0389 | [13] -0.0449 | [14] 0.0231 | [15] -0.03 | [16] -0.014

COc1ccc2nc([S@@+]([O-])Cc3ncc(C)c(OC)c3C)[nH]c2c1
inactive: [5] 0.0353 | [6] -0.0468 | [7] 0.00454 | [8] 2e-05 | [9] -0.0308 | [10] -0.0128 | [11] -0.0416 | [12] 0.00305 | [13] 0.0504 | [14] 0.0301 | [15] -0.0361 | [16] -0.0116

COC(=O)C[C@H]1C(C)(C)[C@@H](OC(C)=O)[C@@H]2CC3C4CC(=O)O[C@@H](c5ccoc5)[C@]4(C)CCC3[C@@]1(C)C2=O (some centres not stated)
inactive: [1] 0.0705 | [2] 0.0161 | [3] 0.14 | [4] 0.112

C=C1CCC(=O)C(C)CCC2C1CC2(C)C (configuration not stated)
inactive: [1] 0.0584 | [2] -0.00925 | [3] 0.119 | [4] -0.105

COc1ccc(-c2oc3cc(O[C@@H]4O[C@H](CO)[C@@H](O)[C@H](O)[C@H]4O)c(OC)c(O)c3c(=O)c2OC)cc1O
inactive: [1] 0.0438 | [2] 0.127 | [3] 0.0949 | [4] 0.0982

O=C(O)C1CN(CCCP(=O)(O)O)CCN1 (configuration not stated)
inactive: [21] 0.0853 | [22] 0.0707 | [23] 0.0988 | [24] 0.109

CC[N+](CC)(CC)CC(=O)Nc1c(C)cccc1C
inactive: [21] 0.105 | [22] 0.169 | [23] 0.0372 | [24] 0.0518

CCN(CC)CC(=O)Nc1c(C)cccc1C
active: [15] -0.278
inactive: [5] 0.148 | [6] 0.0138 | [1] 0.147 | [2] 0.00307 | [21] 0.111 | [22] 0.106 | [7] 0.0507 | [8] 0.127 | [9] 0.13 | [10] 0.0501 | [3] 0.157 | [4] 0.131 | [23] 0.0975 | [24] 0.0477 | [11] 0.00489 | [12] 0.0234 | [13] 0.0246 | [14] 0.018 | [16] 0.0253

Cc1cccc(C)c1NC(=O)C[N+](C)(C)C
inactive: [21] 0.174 | [22] 0.0998 | [23] 0.0786 | [24] 0.0656

CC(C)=CCCC(C)(O)C1CC=C(C)CC1 (configuration not stated)
inactive: [1] 0.0431 | [2] -0.0174 | [3] 0.0996 | [4] 0.0501

Cc1nc(-c2ccc(NC(=O)c3ccccc3)cc2)cs1
inactive: [1] 0.118 | [2] 0.115 | [3] 0.0995 | [4] 0.089

COC(=O)c1c(C)cc(OC(=O)c2c(C)cc(O)c(CO)c2O)c(C)c1O
inactive: [1] 0.129 | [2] 0.0318 | [3] 0.139 | [4] 0.0883

Nn1c(SCC(=O)c2ccc(Cl)cc2)nc2ccccc2c1=O
inactive: [1] 0.102 | [2] 0.0418 | [3] 0.24 | [4] 0.000811

CC(=O)Nc1cccc(O)c1
inactive: [1] 0.142 | [2] 0.0568 | [3] 0.211 | [4] -0.0215

CC1(C)Oc2ccc3ccc(=O)oc3c2C[C@H]1O
inactive: [1] 0.0366 | [2] -0.00203 | [3] 0.0909 | [4] 0.0204

C[C@]12CC[C@@H](O)C[C@H]1CC[C@@H]1[C@@H]2C(=O)C[C@@]2(C)[C@H]1CC[C@]2(O)C(=O)CO
inactive: [1] 0.162 | [2] 0.116 | [3] 0.185 | [4] 0.0107

CN=C(N)NCCCC(N)C(=O)O (configuration not stated)
inactive: [1] 0.0723 | [2] 0.0246 | [3] -0.0207 | [4] -0.0108

Cc1cc(=O)c2c(O)c3c(cc2o1)OCC(C)CC3 (configuration not stated)
inactive: [1] 0.0148 | [2] 0.14 | [3] 0.0878 | [4] 0.127

NC[C@@H]1O[C@H](O[C@H]2[C@@H](O)[C@H](O[C@@H]3[C@@H](O)[C@H](N)C[C@H](N)[C@H]3O[C@H]3O[C@H](CO)[C@@H](O)C[C@H]3N)O[C@@H]2CO)[C@H](N)[C@@H](O)[C@@H]1O[C@H]1O[C@H](CO)[C@@H](O)[C@H](O)[C@@H]1O
inactive: [1] 0.156 | [2] 0.0397 | [3] 0.0315 | [4] 0.0591

Cc1ccc(NC(=O)c2cccc(N(C)C)c2)cc1NC(=O)c1ccc(O)cc1
active: [3] -0.147 | [19] -0.322
0.277: [1]
inactive: [17] 0.191 | [18] -0.0357 | [2] 0.139 | [4] 0.168 | [20] 0.196
